Compounds without any hit were thinned out: in the full panel of roughly 83,000, 20% have a hit.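 The test compound was applied at a single concentration to cells in 96-well plates for 48 hours, and percent growth was recorded.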 Values without a mark were called inactive. The source made the active and inactive calls. How the source made its calls: active means growth percent below 10; inactive means the rest.

In one assay the test system is SNB-75 CNS. The assay can be described thus: NCI-60 one-dose screen, 48 h (100 = growth as untreated, 0 = no growth, -100 = all killed). Particulars: 10 µM unless noted.
In the case of `c1ccc(Cn2cnc3ccc(-c4nc(-c5ccc6c(c5)ncn6C5CCCCC5)cn5ccnc45)cc32)cc1`, the growth was -67.4% (active).

`N/C(=N\C(N)=N\c1nc2ccccc2s1)c1cccc(Cl)c1`: the growth is 95.2%.

In the case of `O=C(Cc1ccccc1)NNc1nc(Cl)nc(N2CCN(C(c3ccccc3)c3ccccc3)CC2)n1`, the growth is 96%.

`CCN(CC)c1ccc(C(=O)c2ccccc2)cc1`: the growth was 93.5%.

Take `O=C(Nc1ncc(Cc2cc(Cl)ccc2Cl)s1)c1cccs1`: the growth is 72.5%.

For the compound `COc1cc(C2C3CC4CCCC[C@H]4N3[C@@]3(C(=O)Nc4cc(Cl)ccc43)C2C(=O)c2nc3ccccc3[nH]2)cc(OC)c1OC` (some centres undefined), the growth is 78.8%.

On to `CC(=O)[C@@H]1CC[C@]2(C(N)=O)CC[C@]3(C)[C@H](CC[C@@H]4[C@@]5(C)CCCNC(C)(C)[C@@H]5CC[C@]43C)[C@@H]12`, for which the growth was 80.4%.

For `Cc1cccc(C)c1N=c1oc2ccc(Cl)cc2nc1-c1ccccc1O`, the growth is 87.3%.

Turning to `O=S(=O)(NCCCNc1nccc(-c2c(-c3cccc(O)c3)nc3occn23)n1)c1ccc(Cl)cc1`, the growth is 92%.

Regarding `N#C/C(=C\c1ccc([N+](=O)[O-])s1)c1nc2cc(Br)ccc2s1`, the growth is 12%.

Regarding `Oc1ccc(C(c2ccc(O)cc2)c2ccc(Br)cn2)cc1`, the growth is -10.3% (active).

As to `Cc1nc2sccn2c1-c1cn2ccsc2n1`, the growth is 84.8%.

`CCOC(=O)/C(C#N)=C1/NNC(=Nc2cccnc2)S1`: the growth was 92%.

For `O=S(=O)(NCCCNc1nccc(-c2c(-c3cccc(F)c3)nc3sccn23)n1)c1cccc2ccccc12`, the growth was 86.5%.

Consider `CCCNC(=O)Oc1ccc(/C(=C(\C)c2ccccc2)c2ccc(OCCCN(C)C)cc2)cc1`, for which the growth was 86.2%.

For the compound `O=C(CSc1nc2sc3c(c2c(=O)n1-c1ccc(Cl)cc1)CCCC3)Nc1nc(-c2cccc(Br)c2)cs1`, the growth was 41.7%.

For the compound `O=C1c2ccc3c4c(ccc(c24)C(=O)N1CCCNCc1ccccc1F)C(=O)N(CCCNCc1ccccc1F)C3=O`, the growth is -98.2% (active).

For the compound `CCN(CC)c1ccc(/C=N/NC(=O)CSc2nc3ccccc3c(=O)n2CCc2ccc(S(N)(=O)=O)cc2)c(O)c1`, the growth was 59.2%.

On to `CCCCCN1C=C/C(=C\C(=O)N(C)c2ccc(Oc3ccccc3)cc2)c2ccccc21`, for which the growth was 104%.

`C/C=C(\C)C(=O)NC1=CC[C@@]2(C)C(=CCC3C2CC[C@@]2(C)C3CC[C@@H]2C(C)N(C)C)C1=O` (some centres undefined): the growth was 42.3%.

For `C[C@H]1[C@H](C)CC[C@]2(C(=O)NCC#CCN3CCN(C)CC3)CC[C@]3(C)C(=CC[C@@H]4[C@@]5(C)Cc6c([nH]c7ccccc67)C(C)(C)[C@@H]5CC[C@]43C)[C@H]12`, the growth is 90.1%.

As to `CCOC(=O)c1cc(C(=O)c2ccc(Br)cc2)n2ccc(/C=C/c3cc[n+](CC(=O)c4ccc(OC)cc4)cc3)cc12`, the growth was 93.7%.

With `NC(=NCCCOc1ccc(F)cc1)Nc1ccc(I)cc1`, the growth was 63.6%.

Consider `O=C(/C=C(/C=C/c1coc2ccccc12)OB(F)F)/C=C/c1coc2ccccc12`, for which the growth was 98%.

As to `COc1cc(NC(=O)CSc2nc3ccc(C)cc3c(=O)n2Cc2ccccc2)cc(OC)c1OC`, the growth was -5.79% (active).

Regarding `Oc1ccc(C2c3ccccc3Oc3ccccc32)c2cccnc12`, the growth was 27.2%.

As to `Cc1ccc(C(=O)/C(=C\c2ccc([N+](=O)[O-])cc2)S(=O)Cc2ccc(F)cc2)cc1` (centres undefined), the growth was 57.1%.

As for `COc1cc2oc(-c3cccc(C(=O)Nc4ccccc4)c3)cc(=O)c2c(O)c1OC`, the growth is 21.8%.

With `COc1ccc(C(=O)/C=C/c2cc3ccccc3n3nnnc23)cc1`, the growth is 98.3%.

As to `Cc1nc2sccn2c1-c1nc2sccn2c1/C=C1/C(=O)Nc2ccccc21`, the growth is 15.2%.

`COc1cc2c(c(OC)c1OC)CCC(c1cccc(NC(=O)c3cccc(Br)c3)c1)O2` (centres undefined): the growth was 86.8%.

Take `CCCCCN1C=C/C(=C\C(=O)N(C)c2ccccc2Br)c2ccccc21`: the growth is 91.7%.

Consider `COc1ccc(C(=O)c2cc(OC)c(OC)c(OC)c2)cc1O`, for which the growth was -0.83% (active).

Take `CC(C)(C)c1cc(C=O)cc(C(C)(C)C)c1O`: the growth was 83.6%.

Regarding `CCOC(=O)c1nc2c3ccccc3ccn2c1C(=O)OCC`, the growth was 36.8%.

As to `CC(C)=CCC[C@](C)(O)[C@H]1CC[C@]2(C)[C@@H]1CC[C@@H]1[C@@]3(C)C/C(=C/c4ccccc4)C(=O)C(C)(C)[C@@H]3CC[C@]12C`, the growth was 67.2%.

Take `C=C(C)[C@@H]1CC[C@]2(C(=O)N3CCN(C)CC3)CC[C@]3(C)[C@H](CC[C@@H]4[C@@]5(C)CC[C@H](O)C(C)(C)[C@@H]5CC[C@]43C)[C@@H]12`: the growth was -93.2% (active).

A further assay relates to SNB-19 CNS. Described as above. Particulars: 10 µM unless noted.
As for `c1ccc(Cn2cnc3ccc(-c4nc(-c5ccc6c(c5)ncn6C5CCCCC5)cn5ccnc45)cc32)cc1`, the growth is 19.6%.

With `N/C(=N\C(N)=N\c1nc2ccccc2s1)c1cccc(Cl)c1`, the growth is 97.1%.

Turning to `O=C(Cc1ccccc1)NNc1nc(Cl)nc(N2CCN(C(c3ccccc3)c3ccccc3)CC2)n1`, the growth is 94%.

`CCN(CC)c1ccc(C(=O)c2ccccc2)cc1`: the growth is 97.7%.

Turning to `O=C(Nc1ncc(Cc2cc(Cl)ccc2Cl)s1)c1cccs1`, the growth is 72.9%.

For `COc1cc(C2C3CC4CCCC[C@H]4N3[C@@]3(C(=O)Nc4cc(Cl)ccc43)C2C(=O)c2nc3ccccc3[nH]2)cc(OC)c1OC` (some centres undefined), the growth is 72.5%.

As to `CC(=O)[C@@H]1CC[C@]2(C(N)=O)CC[C@]3(C)[C@H](CC[C@@H]4[C@@]5(C)CCCNC(C)(C)[C@@H]5CC[C@]43C)[C@@H]12`, the growth is 86.2%.

On to `Cc1cccc(C)c1N=c1oc2ccc(Cl)cc2nc1-c1ccccc1O`, for which the growth was 109%.

Regarding `O=S(=O)(NCCCNc1nccc(-c2c(-c3cccc(O)c3)nc3occn23)n1)c1ccc(Cl)cc1`, the growth was 108%.

As for `N#C/C(=C\c1ccc([N+](=O)[O-])s1)c1nc2cc(Br)ccc2s1`, the growth was 7.78% (active).

Regarding `Oc1ccc(C(c2ccc(O)cc2)c2ccc(Br)cn2)cc1`, the growth was 66.9%.

Take `Cc1nc2sccn2c1-c1cn2ccsc2n1`: the growth is 93.1%.

`CCOC(=O)/C(C#N)=C1/NNC(=Nc2cccnc2)S1`: the growth is 95.9%.

As to `O=S(=O)(NCCCNc1nccc(-c2c(-c3cccc(F)c3)nc3sccn23)n1)c1cccc2ccccc12`, the growth was 69%.

In the case of `CCCNC(=O)Oc1ccc(/C(=C(\C)c2ccccc2)c2ccc(OCCCN(C)C)cc2)cc1`, the growth is 84.9%.

Turning to `O=C(CSc1nc2sc3c(c2c(=O)n1-c1ccc(Cl)cc1)CCCC3)Nc1nc(-c2cccc(Br)c2)cs1`, the growth was 84.8%.

Turning to `O=C1c2ccc3c4c(ccc(c24)C(=O)N1CCCNCc1ccccc1F)C(=O)N(CCCNCc1ccccc1F)C3=O`, the growth was -64.3% (active).

In the case of `CCN(CC)c1ccc(/C=N/NC(=O)CSc2nc3ccccc3c(=O)n2CCc2ccc(S(N)(=O)=O)cc2)c(O)c1`, the growth was 53.9%.

Regarding `CCCCCN1C=C/C(=C\C(=O)N(C)c2ccc(Oc3ccccc3)cc2)c2ccccc21`, the growth was 88.2%.

As for `C/C=C(\C)C(=O)NC1=CC[C@@]2(C)C(=CCC3C2CC[C@@]2(C)C3CC[C@@H]2C(C)N(C)C)C1=O` (some centres undefined), the growth was 83%.

With `C[C@H]1[C@H](C)CC[C@]2(C(=O)NCC#CCN3CCN(C)CC3)CC[C@]3(C)C(=CC[C@@H]4[C@@]5(C)Cc6c([nH]c7ccccc67)C(C)(C)[C@@H]5CC[C@]43C)[C@H]12`, the growth was 83.2%.

On to `CCOC(=O)c1cc(C(=O)c2ccc(Br)cc2)n2ccc(/C=C/c3cc[n+](CC(=O)c4ccc(OC)cc4)cc3)cc12`, for which the growth was 89.1%.

For `NC(=NCCCOc1ccc(F)cc1)Nc1ccc(I)cc1`, the growth is 78.1%.

As for `O=C(/C=C(/C=C/c1coc2ccccc12)OB(F)F)/C=C/c1coc2ccccc12`, the growth was 89.1%.

For `COc1cc(NC(=O)CSc2nc3ccc(C)cc3c(=O)n2Cc2ccccc2)cc(OC)c1OC`, the growth was 89.8%.

In the case of `Oc1ccc(C2c3ccccc3Oc3ccccc32)c2cccnc12`, the growth is 26.7%.

For `Cc1ccc(C(=O)/C(=C\c2ccc([N+](=O)[O-])cc2)S(=O)Cc2ccc(F)cc2)cc1` (centres undefined), the growth was 41.2%.

With `COc1cc2oc(-c3cccc(C(=O)Nc4ccccc4)c3)cc(=O)c2c(O)c1OC`, the growth is 57.7%.

Turning to `COc1ccc(C(=O)/C=C/c2cc3ccccc3n3nnnc23)cc1`, the growth is 99.1%.

`Cc1nc2sccn2c1-c1nc2sccn2c1/C=C1/C(=O)Nc2ccccc21`: the growth was 31.5%.

As to `COc1cc2c(c(OC)c1OC)CCC(c1cccc(NC(=O)c3cccc(Br)c3)c1)O2` (centres undefined), the growth was 94.5%.

Take `CCCCCN1C=C/C(=C\C(=O)N(C)c2ccccc2Br)c2ccccc21`: the growth was 94.6%.

For `COc1ccc(C(=O)c2cc(OC)c(OC)c(OC)c2)cc1O`, the growth was 28.5%.

Regarding `CC(C)(C)c1cc(C=O)cc(C(C)(C)C)c1O`, the growth was 101%.

In the case of `CCOC(=O)c1nc2c3ccccc3ccn2c1C(=O)OCC`, the growth is 89.2%.

On to `CC(C)=CCC[C@](C)(O)[C@H]1CC[C@]2(C)[C@@H]1CC[C@@H]1[C@@]3(C)C/C(=C/c4ccccc4)C(=O)C(C)(C)[C@@H]3CC[C@]12C`, for which the growth is 88%.

In the case of `C=C(C)[C@@H]1CC[C@]2(C(=O)N3CCN(C)CC3)CC[C@]3(C)[C@H](CC[C@@H]4[C@@]5(C)CC[C@H](O)C(C)(C)[C@@H]5CC[C@]43C)[C@@H]12`, the growth is -52% (active).

Source of the values: PubChem BioAssay (NCI).
